Bioassay records as filed in PubChem BioAssay.
Shown are actives, neighbours in structure and some others; about 12% of the full set was active somewhere.
L3MBTL1 inh: inhibitors of human L3MBTL1 | AlphaScreen L3MBTL1–H3K9me1 peptide binding | Potency, µM (highest dose often 57.1 µM), for inactives: top-dose activity, negative = inhibition, most hits filed as inhibitors | 230,000 tested, 0.66% active | AID 485360; further: on the % scale 0 is the no-effect control and ±100 the full control effect; nearly all actives have a fitted effect of over 60% in size
Target sequence (Q9Y468 whole entry, looked up): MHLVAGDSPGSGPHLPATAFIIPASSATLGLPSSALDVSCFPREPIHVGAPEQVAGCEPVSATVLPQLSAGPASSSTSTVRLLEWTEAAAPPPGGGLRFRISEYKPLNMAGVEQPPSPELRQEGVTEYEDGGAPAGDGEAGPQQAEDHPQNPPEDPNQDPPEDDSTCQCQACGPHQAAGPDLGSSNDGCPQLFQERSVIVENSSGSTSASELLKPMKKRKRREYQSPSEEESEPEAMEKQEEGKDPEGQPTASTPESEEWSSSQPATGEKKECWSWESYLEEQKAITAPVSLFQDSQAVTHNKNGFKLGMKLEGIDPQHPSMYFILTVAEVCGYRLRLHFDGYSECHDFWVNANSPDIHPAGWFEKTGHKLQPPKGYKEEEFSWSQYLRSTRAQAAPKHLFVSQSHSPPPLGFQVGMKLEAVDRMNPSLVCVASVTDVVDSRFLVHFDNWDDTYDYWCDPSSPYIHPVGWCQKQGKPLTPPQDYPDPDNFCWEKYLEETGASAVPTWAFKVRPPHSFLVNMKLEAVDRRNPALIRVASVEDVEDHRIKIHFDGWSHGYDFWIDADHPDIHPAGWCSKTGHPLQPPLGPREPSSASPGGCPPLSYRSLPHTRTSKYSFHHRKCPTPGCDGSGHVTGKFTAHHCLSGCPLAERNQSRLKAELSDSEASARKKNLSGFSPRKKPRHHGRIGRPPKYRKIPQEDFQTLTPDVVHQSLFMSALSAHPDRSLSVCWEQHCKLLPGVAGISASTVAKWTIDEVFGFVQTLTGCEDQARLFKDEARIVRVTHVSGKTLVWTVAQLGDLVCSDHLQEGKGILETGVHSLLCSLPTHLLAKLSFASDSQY
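First, the protein-peptide complex forms for 30 min at room temperature (L3MBTL1 50 nM, biotinylated H3K9me1 peptide 75 nM). Next, compounds are pin-transferred and incubated 30 min. Finally, AlphaScreen beads are added and read after 30 min.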
G9a block: inhibitors of human histone lysine methyltransferase G9a | Q96KQ7 | G9a H3K9 monomethylation, AlphaScreen, 2 h | Potency, µM (doses to about 102 µM), for the others: at the top dose activity, negative = inhibition, most hits filed as inhibitors | 350,000 tested, 8.8% active | AID 504332; further: on the % scale 0 is the no-effect control and ±100 the full control effect; nearly all actives have a fitted effect of over 75% in size
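Methyltransferase reactions run at room temperature for 2 h (20 nM enzyme, 500 nM biotin-H3K9 peptide, 20 uM SAM) after a 15 min compound preincubation; product detected by AlphaScreen beads and anti-H3K9me1 antibody.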
Sfp inh: inhibitors of Bacillus subtilis Sfp phosphopantetheinyl transferase; Q9F4F7; Biochemical Sfp PPTase activity, qHTS; Potency, µM, for the others: largest response in the series, negative = inhibition, usual class: inhibitors; 310,000 tested, 3.5% active;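 further: the enzyme is Sfp with the accession as filed and its product quenches rhodamine fluorescence; 0% = enzyme reaction without inhibitor and -100% = no enzyme wells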
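Fluorescence-quenching assay: 15 nM Sfp-PPTase preincubated 15 min at room temperature with compound, then 5 uM rhodamine-CoA and 12.5 uM BHQ-2-labelled YbbR peptide added. Fluorescence (ex 525/em 598 nm) read at start and after 30 min; difference gives rate.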
HP1b chromo inh: HP1-beta chromodomain-methylated histone interaction inhibition. AID 540317. Potency, µM (top dose mostly 114 µM), for the others: at the highest dose activity change, negative = inhibition, hits mostly inhibitors. AlphaScreen HP1-beta / biotin-H3K9me3 peptide binding. 390,000 tested, 0.56% active; further: nearly all actives have a fitted effect of over 70% in size
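AlphaScreen: HP1-beta (50 nM) preformed 30 min with biotin-H3(1-18)K9me3 peptide (50 nM) in PBS pH 7.4, 0.01% Tween-20. Compound added for 30 min at RT, then streptavidin donor/nickel chelate acceptor beads (10 ug/mL) for 30 min.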
BAZ2B block: BAZ2B (human) inhibition. Q9UIF8. AlphaScreen BAZ2B-H3K14Ac peptide displacement. Potency, µM (series often up to 114 µM), for inactives: at the top dose activity change, negative = inhibition, most hits filed as inhibitors. 360,000 tested, 4.4% active; further: on the % scale 0 is the no-effect control and ±100 the full control effect; nearly all actives have a fitted effect of over 60% in size
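AlphaScreen luminescence quantifies BAZ2B engagement of H3K14Ac peptide; the protein and biotinylated peptide are both at 50 nM final, buffer PBS pH 7.4 with 0.01% Tween-20, all steps at room temperature.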
JMJD2A Tudor inh: JMJD2A Tudor domain (human) inhibition. AlphaScreen JMJD2A-Tudor / H3K4me3 peptide binding. 390,000 tested, 4.4% active. Potency, µM (series often up to 114 µM), for the others: at the top dose activity change, negative = inhibition, hits mostly inhibitors. AID 504339; further: on the % scale 0 is the no-effect control and ±100 the full control effect; nearly all actives have a fitted effect of over 50% in size
* hit, by the source's call; ? = inconclusive; . = no result shown; ! = repeats disagree; [ ] = remark or other dose. The call rests on the fitted dose curve; in most records, active means well fitted curve in the direction sought with a large enough effect; inconclusive means small, poorly fitted or top-dose-only effect, or another doubt; inactive means no such curve, though single readings can be large; an effect the other way counts as inactive or inconclusive. Potency means the concentration at half of the fitted maximal effect.

SMILES	L3MBTL1 inh	G9a block	Sfp inh	HP1b chromo inh	BAZ2B block	JMJD2A Tudor inh
CC(C)CCNC(=O)CCn1c(=O)c2cccn2c2cccnc21	.	-3.8%[59 µM]	.	43.3%	-34.4%	9.2%
COC(=O)C1(C)C=C(Nc2ccc(OC)cc2)C(=O)N1c1ccc(OC)cc1 (stereo unspecified)	.	.	-13.6%	.	.	.
O=C(N/N=C/c1ccc2c(c1)OCO2)c1cc(-c2ccc(F)cc2)nc2ccccc12	0.7%	3.4%	44.7µM*	27.7%	0.3%	-11.4%
N#Cc1cccc(NC(=O)CNc2cccc(S(=O)(=O)N3CCCC3)c2)c1	10.3%	-33.0%	.	61.9%	2.7%	-22.0%
Cc1nnc(N2C(=O)c3cccc4c([N+](=O)[O-])ccc(c34)C2=O)s1	-2.2%	50.1µM*	-19.4%	54.4%	-21.1%	-4.7%
CCOc1ccc(Nc2nc(N)nc(CN(C)C3CCCCC3)n2)cc1	?	11.4%	-12.4%	31.6%	28.2µM*	20µM*
O=c1c2ccccc2c(-c2n[nH]c(=S)o2)nn1Cc1ccccc1	-7.2%	3.98µM*	79.4µM*	56.4%	-35.9%	?
Cn1c(N=Nc2ccc(N3CCOCC3)cc2)[n+](C)c2ccccc21	-25.1%	17.8µM*	?	?	12.6µM*	?
CCCCN1C(=O)/C(=C/C=C2\N(C)c3ccccc3C2(C)C)SC1=S	-10.9%	?	-10.5%	.	8.91µM*	.
CCN(C(=O)COC(=O)CNC(=O)c1cccs1)c1c(N)n(Cc2ccccc2)c(=O)[nH]c1=O	.	.	.	25.1%	.	-6.0%
O=[N+]([O-])c1cc2c(cc1/C=N\NS(=O)(=O)c1ccccc1)OCO2	-0.5%	3.98µM*	-16.6%	22.8%	-5.0%	-11.2%
CCn1nc(C)c2c(-c3ccccc3)cc(=O)n(C(C)C(=O)NCc3ccc(C)cc3)c21 (stereo unspecified)	.	12.7%[59 µM]	.	-12.2%	-18.5%	-12.7%
O=C(O)Cn1cc(/C=C2/SC(=O)N(CC(=O)N3CCCCCC3)C2=O)c2ccccc21	.	?	5.0%	-25.2%	-33.4%	-25.1%
Cn1c(Cc2c[nH]c3ccccc23)n[nH]c1=S	.	?	-7.0%	-11.7%	7.1%	5.01µM*
O=[N+]([O-])c1ccc(S(=O)(=O)NN=Cc2ccc3c(c2)OCO3)cc1	.	.	.	0.0%	.	-26.6%
COc1cccc(CNc2ccc3[nH]c(=O)[nH]c3c2)c1OCc1ccccc1Cl	?	.	?	?	12.6µM*	39.8µM*
O=C(O)Cc1cn(-c2ccccc2)nc1-c1ccc(Cl)cc1	8.9%	7.4%	44.7µM*!	23.0%	1.7%	7.8%
c1ccc(-c2noc(-c3cccnc3NCc3ccco3)n2)cc1	.	17.8µM*	.	48.7%	-21.1%	-8.6%
O=C(CNS(=O)(=O)c1ccc2ccccc2c1)OCc1nnc(-c2ccccc2)o1	.	22.4µM*	-2.2%	21.0%	-2.4%	-9.9%
CN1CCN(c2nc3c(c(=O)n(C)c(=O)n3C)n2Cc2cccc3ccccc23)CC1	.	44.7µM*	7.8%	5.6%	-36.1%	-20.4%
Cc1cccc(OCc2n[nH]c(=S)o2)c1	3.4%	10µM*	11.2%	12.5%	-39.0%	?
O=C(/C=C/c1ccc2c(c1)OCO2)Nc1c(C(=O)O)[nH]c2ccccc12	-8.6%	11.2µM*	5.6%	-16.4%	?	?
O=C(O)CCCN1C(=O)/C(=C/c2ccncc2)SC1=S	3.0%	11.4%[12.7 µM]	9.6%	29.0%	-7.2%	11.3%
COc1ccccc1N1CCN(S(=O)(=O)c2c(C)sc3ncn(CC(=O)N(C)c4ccc(Cl)cc4)c(=O)c23)CC1	.	-28.8%[59 µM]	.	4.9%	-11.3%	-24.6%
Cc1cccc(N2CCN(C(=O)c3cccc(-n4c(C)nc5cccnc54)c3)CC2)c1C	.	-32.8%[59 µM]	.	24.3%	-23.7%	-1.4%
SMILES	L3MBTL1 inh	G9a block	Sfp inh	HP1b chromo inh	BAZ2B block	JMJD2A Tudor inh
CC(C)(C)NC(=O)C(c1ccncc1)N(Cc1ccc(F)cc1)C(=O)c1ccc(-c2ccccc2)[nH]1 (stereo unspecified)	.	28.2µM*	8.5%	-5.8%	?	?
CCn1nc(C)c(CN2CCc3c([nH]c4ccccc34)C2c2ccc(F)c(OC)c2)c1C (stereo unspecified)	-28.5%	50.1µM*	-5.3%	-14.9%	?	?
Cc1ccc2c(c1)C(=O)OC(C(=O)Nc1ncc(Cc3ccc(C(C)C)cc3)s1)C2 (stereo unspecified)	.	9.8%[59 µM]	.	30.5%	-1.7%	7.9%
Cn1c(CBr)c(C(=O)c2ccc([N+](=O)[O-])cc2)c(=O)n(C)c1=O	3.1%	28.2µM*	?	29.3%	-34.8%	-32.3%
O=S(=O)(c1ccc2c(c1)OCCO2)N1CCN(S(=O)(=O)c2c(Cl)cc(C(F)(F)F)cc2Cl)CC1	.	.	.	.	.	-13.0%
Cc1onc(-c2ccccc2Cl)c1C(=O)Nc1sc2c(c1C#N)CCC2	-30.0%	10µM*	17.8µM*	?	-31.8%	?
O=C(NNc1ccccc1F)c1ccccc1	4.9%	28.2µM*	-0.8%	40.0%	1.8%	-11.0%
COc1ccc(S(=O)(=O)Nc2ccc3c(c2)N(C(C)=O)CCC3)cc1F	.	6.2%[59 µM]	.	13.1%	-6.3%	-10.9%
CCOC(=S)SCC(=O)N1CCc2ccccc2C1C1C(=O)CCCC1=O (stereo unspecified)	15.2%	?	56.2µM*	5.1%	?	-13.0%
Cc1cc(C(=O)c2ccc(C(C)(C)C)cc2)c(NC(=O)CCl)s1	-25.7%	31.6µM*	-4.7%	-11.4%	-31.8%	?
COc1cccc(C(=O)/C=C/Nc2cc(C)ccc2O)c1	-3.9%	?	?	0.4%	?	56.2µM*
COc1ccc([C@H]2/C=C\CN(Cc3ccc(N(C)C)cc3)[C@@H](C)C(=O)N2Cc2ccc(F)cc2)cc1	.	.	.	?	.	17.8µM*
CC(C)C(Nc1ccc(C(F)(F)F)cc1[N+](=O)[O-])C(=O)O (stereo unspecified)	-2.8%	?	11.8%	33.1%	.	-6.3%
CCOC(=O)c1c(S(=O)(=O)N2CCCC(C(=O)Nc3cccc(CC)c3)C2)c(C)n(CC)c1C (stereo unspecified)	.	14.9%[59 µM]	.	37.0%	-26.1%	-16.0%
O=C(c1cc2nc(-c3ccco3)cc(C(F)(F)F)n2n1)N1CCCCCC1	15.2%	?	56.2µM*	31.2%	.	5.6%
COc1ccc(NC(=O)N2CCC(c3nc4ccccc4[nH]3)CC2)cc1	.	39.8µM*	9.0%	46.4%	2.5%	0.7%
O=C(Nc1ccccc1)C1CC(=O)N(Cc2ccccc2)C1 (stereo unspecified)	.	2.5%	2.7%	34.4%	2.7%	-14.5%
CCCN(CCC)C(=O)Cn1c(=O)n(-c2ccc(C)cc2)c(=O)c2ccc(C(=O)NCc3ccccc3Cl)cc21	.	9.7%[59 µM]	.	37.5%	.	-0.7%
CCOc1ccc(NC(=O)NCc2ccc3c(c2)OCO3)cc1	.	24.3%	-0.5%	35.5%	-35.6%	-10.6%
COc1ccc(NC(=O)C2CCCN(c3nnc(C)c4c(C)n(-c5ccccc5)nc34)C2)cc1Cl (stereo unspecified)	.	?	.	14.9%	-30.1%	-13.8%
COc1cc(OC)cc(C(=O)Oc2c(CN3CCOCC3)cc(Cl)c3cccnc23)c1	25.1µM*	-29.9%	-9.3%	26.2%	22.4µM*	-29.9%
Cc1cccc(C)c1OCCCCN1CCNCC1	-9.7%	25.1µM*	-23.2%	-8.8%	?	6.31µM*
